Bioassay records deposited in PubChem BioAssay by National Center for Advancing Translational Sciences (NCATS).
Rows were chosen to be rich in hits. Some 3% of all compounds tested hit in one or more screens of this group.
PLK1 PBD block: qHTS for Inhibitors of PLK1-PDB (polo-like kinase 1 - polo-box domain): Primary Screen; Plk1 PBD binding of FITC phosphopeptide, fluorescence polarization; Potency, µM, without a hit: max response, negative = inhibition, hits mostly inhibitors; actives 2.8% (n = 360,000); AID 720504, 2013; further: series mostly up to about 57 µM; on the % scale 0 is the no-effect control and ±100 the full control effect; nearly all actives have a fitted effect of over 65% in size
TSG101-PTAP inh: qHTS Assay for Iinhibitors of HIV-1 Budding by Blocking the Interaction of PTAP/TSG101; Tumor susceptibility gene 101 protein (Homo sapiens), Q99816; Fluorescence polarization, FITC-PTAP peptide / Tsg101 binding; Potency, µM (titrated, usually from 115 µM), inactives show top-dose activity change, negative = inhibition, usual class: inhibitors; 340,000 tested, under 10 active; AID 493005, 2010; active means well fitted inhibition curve with a large enough effect in the main read-out, with a control signal flat, not every such curve was filed as active; inconclusive means small, poorly fitted or top-dose-only effect, or effect the other way, or a change in a side signal; inactive means no such curve, though single readings can be large or run the other way; further: % of control where 0% means no effect
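Fluorescence anisotropy tracks displacement of a FITC-tagged PTAP peptide (50 nM) from the Tsg101 binding domain (10 uM), following a 20 min room-temperature incubation at pH 7.5.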
USP1-UAF1 inh: Inhibitors of USP1/UAF1: Primary Screen | Ubiquitin carboxyl-terminal hydrolase 1 (Homo sapiens), O94782 | recombinant USP1/UAF1, Ub-Rhodamine cleavage fluorescence | Potency, µM (titrated, usually from 57.1 µM), without a hit: top-dose activity change, negative = inhibition, hits mostly inhibitors | AID 743255, 2014 | actives 0.23% (n = 390,000); further: on the % scale 0 is the no-effect control and ±100 the full control effect; nearly all actives have a fitted effect of over 60% in size
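High-throughput fluorogenic screen: 1nM USP1/UAF1 complex, Ub-Rho substrate 150nM final, 50mM HEPES pH 7.8 with 0.5mM EDTA, 0.1 mg/ml BSA, 1mM TCEP and 0.01% Tween-20.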
KAT2A inh: qHTS Assay for Inhibitors of GCN5L2. GCN5L2 HAT assay, ThioGlo1 CoA-SH fluorescence. Potency, µM (doses to about 58.9 µM), without a hit: top-dose activity change, negative = inhibition, actives largely listed as inhibitors. actives 0.21% (n = 390,000); further: on the % scale 0 is the no-effect control and ±100 the full control effect
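Titration-based screen in which CoA formation is detected via maleimide probe ThioGlo1 (50uM) turning fluorescent on thiol reaction; substrates H3(1-25) 75uM and acetyl-CoA 70uM, GCN5L2 20nM, 20 min incubation at room temperature.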
VDR inhibitor: Inhibitors of the vitamin D receptor (VDR): qHTS | Vitamin D3 receptor (Homo sapiens), P11473 | VDR-SRC2-3 peptide fluorescence polarization, 2 h | Potency, µM, for the others: max response, negative = inhibition, usual class: inhibitors | actives 0.93% (n = 400,000) | AID 504847, 2011; further: on the % scale 0 is the no-effect control and ±100 the full control effect
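After 23 nl compound addition and a short centrifugation, plates sat for 2 hours at ambient temperature; polarization of fluorescence then indicated loss of VDR binding to peptide SRC2-3.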
Starred values were filed as active, the others as inactive; ? = inconclusive; / = not tested or not shown; [ ] = remark or other dose. Unless noted, the call rests on the fitted dose curve; in most records, active means well fitted curve in the direction sought with a large enough effect; inconclusive means small, poorly fitted or top-dose-only effect, or another doubt; inactive means no such curve, though single readings can be large; an effect the other way counts as inactive or inconclusive. Potency means the concentration at half of the fitted maximal effect.

SMILES | PLK1 PBD block | TSG101-PTAP inh | USP1-UAF1 inh | KAT2A inh | VDR inhibitor
CCC1CCCCN1C(=O)CCCOc1ccccc1 (stereo unspecified) | 3.4µM* | -6% | -2% | -14% | ?
COc1ccccc1C(=O)N/C(=C/c1ccc(Br)cc1)C(=O)N1CCOCC1 | 0% | / | -18% | / | /
COc1ccc(CN2CCCC(C(=O)N3CCCCC3)C2)c(OC)c1 (stereo unspecified) | 30µM* | 0% | -9% | -3% | ?
COc1ccc(CCN2C(=O)CN(C3CCCCCC3)C(=O)C2c2ccc(Cl)cc2)cc1OC (stereo unspecified) | / | / | -13% | -6% | -1%
COc1cccc(-c2nc(-c3ccc4c(c3)NC(=O)CO4)cs2)c1 | 13µM* | 1% | -9% | -9% | -9%
OCCNc1nc2ccccc2nc1NCCO | -3% | 3% | -25% | 0% | 3%
COc1cc2c(cc1NC(=O)CN1CCN(S(=O)(=O)c3ccccc3F)CC1)oc1ccccc12 | 3.4µM* | 0% | -20% | -5%[0.501 µM] | -21%
CCOC(=O)NC(NC(=S)Nc1ccc(OC)cc1)C(Cl)(Cl)Cl (stereo unspecified) | -12% | -4% | 0% | -1% | -11%
COc1[nH]c(/N=C/c2ccccc2)c(C#N)c1C#N | 21µM* | -7% | 5% | -10% | -11%
CCC1(CC)NC(=O)N(CC(=O)OC(C)C(=O)Nc2ccc(S(N)(=O)=O)cc2)C1=O (stereo unspecified) | 0% | / | ? | / | /
CCS(=O)(=O)C1=NN2C(=N)/C(=C\c3ccc(OCCOc4cccc(OC)c4)c(OC)c3)C(=O)N=C2S1 | 24µM* | 1% | -11% | -27% | -18%
Cc1ccc(C(=O)c2cc([N+](=O)[O-])ccc2N2CCCCC2)cc1 | -6% | -3% | -1% | -8% | -16%
CCOC(=O)[C@]12CCCC=C1N(Cc1ccc3c(c1)OCO3)C(=O)[C@H](CC(=O)NCCc1ccccc1OC)C2 | -6% | / | / | / | /
C=CCC(C(=O)NC(C)c1ccccc1)C(=O)NC(C)c1ccccc1 (stereo unspecified) | 27µM* | -3% | -16% | 1% | -1%
COc1ccc(S(=O)(=O)NC2CC2)cc1C(=O)N1CCOCC1 | 7.5µM* | -2% | -9% | -5% | ?
O=c1[nH]c(Nc2ccc(F)cc2)cc2ccccc12 | -29% | -12% | 13µM* | -8% | -13%
COc1ccccc1CNC(=O)CCc1c(C)nn(-c2ccc(N3CCCC3)nn2)c1C | / | / | -11% | -2% | 10%
COc1ccc(-c2nnc3n2N=C(C)CS3)cc1 | -3% | -5% | -15% | 3% | 1%
O=c1ccsn1Cc1ccccc1 | 3µM* | -11% | -10% | ? | ?
CC1CCCCC1NC(=O)c1cc2ccccc2o1 (stereo unspecified) | 30µM* | 0% | -4% | -14% | -18%
COc1ccc(S(=O)(=O)N2CCC(C(=O)N[C@@H](C)C(=O)NCc3cccc(OC)c3)CC2)cc1 | -1% | -5% | ? | 1% | -11%
CC1CC(CC(=O)NNc2nc(-c3ccccc3)cs2)C(=O)O1 (stereo unspecified) | 0% | -2% | -23% | -10% | 0%
O=C(NCCCn1ccnc1)/C(=C\c1ccc(Br)cc1)NC(=O)c1ccccc1 | 11µM* | -2% | -9% | -17% | ?
NC(=O)C1CCN(c2ncnc3c2cnn3-c2cccc(Cl)c2)CC1 | / | / | -14% | -1% | 20%
c1coc(-c2ccc3ncnc(NCc4cccs4)c3c2)c1 | / | / | / | -7% | /
CC1(C)CC(=O)C2=C(C1)OC1=C(C(=O)CC(C)(C)C1)C2c1cc([N+](=O)[O-])cc([N+](=O)[O-])c1O | 17µM* | -12% | -12% | 0% | ?
O=C(CN(C(=O)C1COc2ccccc2O1)c1ccccc1)NCC1CCCO1 (stereo unspecified) | -2% | -3% | -4% | -2% | -8%
c1ccc(CN(Cc2ccco2)C(c2ccncc2)c2nnnn2C2CCCC2)cc1 (stereo unspecified) | ? | -3% | ? | -6% | 28µM*
